The record followed here is PubChem BioAssay AID588727 (Southern Research Specialized Biocontainment Screening …, 2011).

In all, about 350,000 compounds went through this assay and about 450 (0.13%) were called active. No rule for the calls is given here. These entries were drawn from the full list. Entries with a potency or affinity are not part of this list.

The assay can be described thus: inhibitors of VEEV TC-83 cytopathic effect, confirmation, Vero cells (AID 588727). The conditions noted are these: VEEV TC-83 cytopathic effect inhibition, at 20 µM. On the technique in general: Cytopathic effects are the visible damage that an infection or toxin causes in cultured cells.
The mark [1] stands for this setting: stronger effect = higher value unless noted.

`NC(=O)C1CCN(C(=O)c2cc(S(=O)(=O)N3CCOCC3)c(Cl)cc2Cl)CC1`: the inhibition (in general, the percentage by which the read-out fell short of the control) under setting [1] is 0.6% (inactive).
On the same count and under the same terms, the value for `Cc1nn(-c2ccc(C(=O)O)cc2)c(=O)c2ccccc12` was 0.65% (inactive).
Still for that read-out and setting: under `COc1ccc(CCNC(=O)CSc2nc(=O)[nH]c3c2CCC3)cc1OC` stands 0.77% (inactive); under `COc1ccc(CC(=O)OCC(=O)Nc2ncc(Cl)c(C)c2Cl)cc1`, 5.2% (inactive); under `COc1ccccc1/C=C/C(=O)c1ccc(Cl)cc1`, “inactive”.
Still for that read-out and setting: under `COc1ccccc1/C=C/C(=O)c1ccccc1` stands 26.1% (inactive); under `COc1ccccc1C(=O)N(Cc1ccco1)C1CCS(=O)(=O)C1` (stereo unspecified), 0.87% (inactive).
As for `CCCCNC(=O)[C@@H]1CCCN1S(=O)(=O)c1cccc2cccnc12`, the inhibition entry under setting [1] is “inactive”.
On the same count and under the same terms, under `O=C(Cc1ccc(NC(=O)C2CCN(C(=O)c3ccccc3)CC2)cc1)Nc1cccc(C(=O)N2CCCC2)c1` stands “inactive”; under `O=C(Nc1cccc2ccccc12)N(c1ccccc1)c1ccccc1`, “inactive”; under `Cc1ccnc(NS(=O)(=O)c2ccc(NC(=O)c3ccc(C)o3)cc2)n1`, 0.84% (inactive).
The same measure, in the same setting: the value for `Cc1sc2nc(CN(Cc3cccs3)C(=O)NC3CCCCC3)[nH]c(=O)c2c1C` was 6.2% (inactive).
As to `CC[C@@H](C)[C@H](CNC)NC[C@@H](Cc1cccc2ccccc12)NCCc1cccc(C(F)(F)F)c1`, under setting [1], the inhibition is 0% [measured here: 10K pilot screen inhibition, stronger effect = higher value] and the compound was called inactive.
For the compound `CNC[C@H](Cc1ccccc1)NC[C@@H](Cc1cccc2ccccc12)NCCc1ccc(C)cc1`, the inhibition entry under setting [1] is “inactive”.
`COc1ccc(/C=N\NC(=O)c2ccccc2OC)cc1COc1ccccc1C`: under setting [1], the inhibition was 10.1% (inactive).
On the same count and under the same terms, under `Cc1ccc(-c2nc(SC(C)C(=O)c3c(N)n(C)c(=O)n(C)c3=O)n[nH]2)cc1` (stereo unspecified) stands 10.2% (inactive).
On to `CCC(=O)N1c2ccc(S(=O)(=O)CCC(=O)NCc3cccs3)cc2CC1C` (stereo unspecified), for which the inhibition under setting [1] is 1.31% (inactive).
The same measure, in the same setting: under `O=C(NCC(Cl)c1ccc2ccccc2c1)c1c(F)cccc1F` (stereo unspecified) stands “inactive”.
Still for that read-out and setting: the value for `Cc1cc(-c2nnc(SCC(=O)Nc3ccccc3C(F)(F)F)n2N)n[nH]1` was 1.16% (inactive); that for `COc1cc(CNCCSc2nnnn2C)cc(Br)c1OCc1ccccc1F` was “inactive”; that for `COc1ccc(C(=O)/C=C/c2ccc(OC)c(Cn3nnc4ccccc43)c2)cc1` was 30.9% (inactive).
For `COc1ccc(/C=C/C(=O)c2ccccc2O)cc1CN1CCOCC1`, the inhibition under setting [1] was 6.83% (inactive).
On the same count and under the same terms, the value for `COc1ccc(/C=C/C(=O)c2ccc3ccccc3c2O)cc1CN1CCOCC1` was 2% (inactive); that for `COc1ccc(/C=C/C(=O)C23CC4CC(CC(C4)C2)C3)cc1CN1CCOCC1` was 6.32% (inactive); that for `CCC1(C)NC(=O)N(CC(=O)NCC(=O)Nc2c(C)cc(C)cc2C)C1=O` (stereo unspecified) was “inactive”.
Same read-out and setting: under `O=C(CSc1ncnc2c1cnn2-c1ccccc1)NC1CCCC1` stands 4.66% (inactive); under `Cc1nn(-c2ccccn2)c2nc(-c3cccs3)cc(C(=O)NCc3ccco3)c12`, 8.96% (inactive).
The same measure, in the same setting: under `CCC(=O)N1CCc2cc(S(=O)(=O)N3CCN(c4ccccc4)CC3)ccc21` stands 0.73% (inactive).
On to `CC(C)[C@H](NS(=O)(=O)c1ccccc1)C(=O)OCC(=O)Nc1cccc(S(N)(=O)=O)c1`, for which the inhibition under setting [1] is 3.51% (inactive).
Still for that read-out and setting: under `CS(=O)(=O)N1CCN(c2ccc([N+](=O)[O-])c(NCCN3CCOCC3)c2)CC1` stands 0.31% (inactive); under `CC(C)c1ccc(Nc2ncccc2C(=O)O)cc1`, 7.46% (inactive); under `COc1ccc(Nc2ncccc2C(=O)O)cc1`, “inactive”.
The same measure, in the same setting: under `CC[C@@]1(C(=O)OC)N[C@H](CN(C)C(=O)Nc2ccc(OC)cc2)[C@@H]2C(=O)N(C)C(=O)[C@@H]21` stands “inactive”; under `COc1ccc(C(=O)CCC(=O)Nc2cccnc2)cc1`, 1.27% (inactive).
The same measure, in the same setting: the value for `COc1ccc(Nc2c(-c3ccc(C)cc3)nc3cnccn23)cc1` was 2.6% (inactive); that for `CCOC(=O)C1CCCN(c2nnnn2-c2ccccc2)C1` (stereo unspecified) was 0.53% (inactive); that for `O=C(CSc1nnc(-c2ccco2)o1)Nc1cccc([N+](=O)[O-])c1` was 1.81% (inactive).
With `O=C(Oc1ccc2ccccc2c1Cl)N1CCCC1`, the inhibition under setting [1] was 35.1% (inactive).
On to `O=C(Oc1ccc2ccccc2c1Cl)N1CCCCCC1`, for which the inhibition under setting [1] was 2.11% (inactive).
On the same count and under the same terms, the value for `CN1CCN(C(=O)CCc2nc3ccccc3c(=O)[nH]2)CC1` was 5.24% (inactive).
The same measure, in the same setting: the value for `CN(C)C(CNC(=O)CN1C(=O)NC2(CCCC2)C1=O)c1ccccc1` (stereo unspecified) was 1.45% (inactive); that for `CCOc1ccc(/C=N/NC(=O)c2ccc(O)cc2)cc1CN1CC2CC(C1)c1cccc(=O)n1C2` (stereo unspecified) was 1.76% (inactive).
Still for that read-out and setting: under `CCc1c(C)sc(NC(=O)c2cccs2)c1C(N)=O` stands 0.91% (inactive); under `CCc1c(C)sc(NC(=O)C2CCCCC2C(=O)O)c1C(N)=O` (stereo unspecified), “inactive”.
As for `O=C(O)CSc1nnc(Cc2ccccc2)n1-c1ccccc1`, the inhibition by setting is: (stronger effect = higher value) 4.71% (inactive); (measured here: 10K pilot screen inhibition, stronger effect = higher value) 0.6%.
Take `COc1ccc(Cl)cc1NC(=O)C(C)N(C)Cc1cccc(Cl)c1Cl` (stereo unspecified): under setting [1], the inhibition was 0.94% (inactive).
Still for that read-out and setting: under `COc1ccc(C2/C(=C(\O)c3cc(C)ccc3C)C(=O)C(=O)N2CCN(C)C)cc1OC` (stereo unspecified) stands 0.58% (inactive); under `O=C(O)CCC(=O)N1CCCC1`, 0.36% (inactive).
On the same count and under the same terms, under `Nc1ccn([C@H]2CS[C@@H](CO)O2)c(=O)n1` stands 1.18% (inactive).
On the same count and under the same terms, under `CCc1cccc2c(SC(C)C(=O)NCC3CCCO3)nc(-c3ccccc3)nc12` (stereo unspecified) stands 0.17% (inactive).
In the case of `CC(Sc1ncnc2sc(-c3ccccc3)cc12)C(=O)NCC1CCCO1` (stereo unspecified), under setting [1], the inhibition is 12.6% (inactive).
The same measure, in the same setting: the value for `Cc1cccc(NC(=O)NNC(=O)c2sccc2-n2cccc2)c1` was 2.59% (inactive).
On the same count and under the same terms, under `O=C(/C=C/c1ccccc1Cl)c1ccc(O)cc1` stands 12.4% (inactive); under `O=C(/C=C/c1c(F)cccc1Cl)Nc1ncccn1`, 7.45% (inactive).
On the same count and under the same terms, the value for `CCCCn1c(N)c(N(Cc2ccccc2OC)C(=O)CCSC)c(=O)[nH]c1=O` was 2% (inactive).
As for `Cc1nn(C)cc1/C=N/NC(=S)Nc1ccc(Cl)cc1Cl`, the inhibition under setting [1] was 1.88% (inactive).
On the same count and under the same terms, under `Clc1cccc(-c2noc3ncnc(Nc4ccc5c(c4)OCO5)c23)c1` stands 1.3% (inactive); under `O=C(Nc1ccc(N2CCOCC2)c(Cl)c1)c1cccnc1`, 1.94% (inactive).
The same measure, in the same setting: under `O=C(Nc1ccc(N2CCCC2)c(Cl)c1)c1cccnc1` stands 9.45% (inactive); under `O=C(Nc1ccc(Cl)cc1)c1nc[nH]c1C(=O)NCCN(CCNC(=O)c1[nH]cnc1C(=O)Nc1ccc(Cl)cc1)CCNC(=O)c1[nH]cnc1C(=O)Nc1ccc(Cl)cc1`, 0.19% (inactive); under `CCCN1C(=O)c2ccccc2NC1c1cc(OC)c(OC)c(OC)c1` (stereo unspecified), “inactive”.
The same measure, in the same setting: the value for `CCCN1C(=O)c2ccccc2NC1c1ccc(OC)cc1OC` (stereo unspecified) was “inactive”.
With `CCOC(=O)c1c(-c2ccccc2)oc2cc(CN(C)C)c(O)c(CN(C)C)c12`, the inhibition under setting [1] is 2.26% (inactive).
As for `CC1(C)Cc2[nH]c3ccccc3c2C(C)(C)N1`, the inhibition under setting [1] was 0.1% (inactive).
For `Cc1cccn2cc(COc3cccc([N+](=O)[O-])c3)nc12`, the inhibition under setting [1] was 2.58% (inactive).
Still for that read-out and setting: under `Cc1cccn2cc(-c3ccccc3)nc12` stands 5.4% (inactive); under `Cc1ccc(S(=O)(=O)Oc2ccc(N3C(=O)C4C5CCC(C5)C4C3=O)cc2)cc1` (stereo unspecified), 2.05% (inactive).
Same read-out and setting: under `Cc1ccc2[nH]c3c(=O)n(CC(=O)Nc4ccccc4N4CCN(C)CC4)ncc3c2c1` stands 0.06% (inactive); under `Cc1ccc2oc(=O)c3cnn(CC(=O)N4CCN(c5ccccc5)CC4)c3c2c1`, 10.3% (inactive); under `COc1ccc(C)cc1NC(=O)CCN1CCN(C/C=C/c2ccccc2)CC1`, “inactive”.
In the case of `Cc1ccccc1N1CC(O)(c2cccs2)[N+]2=C1CCCC2` (stereo unspecified), the inhibition under setting [1] was 1.35% (inactive).
Still for that read-out and setting: under `OC1(c2cccs2)CN(c2ccc(Cl)cc2)C2=[N+]1CCCS2` (stereo unspecified) stands 0.66% (inactive); under `CCc1ccc(N2CC(O)(c3cccs3)[N+]3=C2SCCC3)cc1` (stereo unspecified), 3.66% (inactive); under `C[N+]1=C2CCCCCN2C(O)(c2ccccc2)C1` (stereo unspecified), “inactive”.
On the same count and under the same terms, the value for `COc1ccc2oc(C(=O)NCC3CCCO3)c(C)c2c1` (stereo unspecified) was 5.81% (inactive); that for `COc1ccc(CCNC(=O)CSc2nccc(=O)[nH]2)cc1OC` was “inactive”; that for `COc1ccccc1N/N=C(\C#N)C(=N)N1CCOCC1` was 1.39% (inactive).
Still for that read-out and setting: under `COc1ccc(Nc2cc(C(=O)NCCCN3CCN(C)CC3)c3ccccc3n2)cc1` stands 0.57% (inactive).
With `COc1ccc(Nc2cc(C(=O)NCCCN3CCN(C)CC3)c3ccccc3n2)cc1OC`, the inhibition under setting [1] is 0.68% (inactive).
Same read-out and setting: the value for `O=C(NCc1ccccc1Cl)C(=O)NCC(c1ccco1)N1CCOCC1` (stereo unspecified) was “inactive”; that for `Cc1c(NC(=O)CSCc2ccccc2)cccc1C(=O)O` was 0.57% (inactive).
Still for that read-out and setting: under `Cc1ccc(CSCC(=O)Nc2ccccc2F)cc1` stands 1.09% (inactive); under `COCCCNC(=S)NCCc1ccc(F)cc1`, 0.69% (inactive).
Still for that read-out and setting: under `COc1ccc(NCC(=O)N/N=C2\CCCC(C)C2)cc1` (stereo unspecified) stands 0.09% (inactive); under `C=CCN=c1scc(-c2ccc(F)cc2)n1/N=C/c1ccccn1`, 7.98% (inactive).
Turning to `C=CCN=c1scc(-c2ccccc2)n1/N=C/c1ccccn1`, the inhibition under setting [1] was 12% (inactive).
On the same count and under the same terms, under `CC(=O)OCC1OC(n2cc(F)c(=O)[nH]c2=O)C(OC(C)=O)C1OC(C)=O` (stereo unspecified) stands 5.22% (inactive); under `C[C@H]1O[C@@H](n2cc(F)c(=O)[nH]c2=O)[C@H](O)[C@@H]1O`, 6.89% (inactive); under `Cc1ccnc(NC(=O)CCC(=O)N(CC(=O)NCc2ccc(F)cc2)CC2CCCO2)c1` (stereo unspecified), 0.42% (inactive).
Same read-out and setting: under `COc1ccccc1-c1cn[nH]c1-c1ccc(OCc2ccc(F)cc2)cc1O` stands 3.76% (inactive).
Still for that read-out and setting: the value for `OCCOCCNc1ncnc2c1c(-c1ccccc1)cn2-c1ccccc1` was 10.9% (inactive).
As to `c1ccc(-c2cn(-c3ccccc3)c3ncnc(NCCCN4CCOCC4)c23)cc1`, under setting [1], the inhibition was 9.07% (inactive).
Same read-out and setting: under `COc1ccc(NC(=O)CN2CCCCC2)cc1S(=O)(=O)N1CCCCC1` stands 0.88% (inactive); under `NC(=O)CC(NC(=O)Cc1cccc2ccccc12)c1ccc(NCc2ccc(F)c(F)c2)c([N+](=O)[O-])c1` (stereo unspecified), 0.49% (inactive).
